# Measurements taken from PubChem BioAssay (EPA / NIEHS).
# Records with an inconclusive call do not appear. Activity calls are given as the source filed them. The calls were made as follows, unless noted: active = hit-call score of the fitted dose curve at least 0.9, where 1 is the maximum; inactive = score below 0.9.
# Experiments:
# [1] = ATG_TAL_CIS: Attagene CIS-FACTORIAL HepG2 Assay for human TAL Basal Promoter (AID 2282966); conditions: HepG2 Attagene cis-factorial TAL promoter reporter; actives raise or lower the signal;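 also: background control endpoint measuring basal TAL promoter reporter mRNA not a specific factor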
# How it was run: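 Fluorescence of labelled reporter cDNA fragments, resolved by capillary electrophoresis, gave the readout. Human HepG2 liver cells carried transiently transfected cis-element reporter units and were treated for 24 hours; activity was fitted bidirectionally against DMSO.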
# [2] = ATG_TGFb_CIS: Attagene CIS-FACTORIAL HepG2 Assay for human Transforming Growth Factor (TGF) (AID 2282967); conditions: HepG2 Attagene CIS TGFb reporter, mRNA transcription; actives raise or lower the signal
# How it was run: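 After a 24-hour incubation with compound, transfected HepG2 cells were lysed for RNA; reporter cDNA was amplified, fluorescently end-labeled and separated by CE. DMSO served as baseline for bidirectional fits.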
# [3] = molecular target: X-box-binding protein 1 (Homo sapiens) (UniProt P17861); assay: ATG_Xbp1_CIS: Attagene CIS-FACTORIAL HepG2 Assay for human X-box Binding Protein 1 (XBP1) (AID 2282972); conditions: HepG2 XBP1 cis-element reporter, Attagene multiplex; actives raise or lower the signal
# How it was run: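 HepG2, transient MRTU transfection (cis-promoter driven), 24 h compound exposure. Total RNA → oligo(dT) RT → PCR → 6-FAM labeling → HpaI cut → CE. Bidirectional fit vs DMSO.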
# [4] = ATG_GAL4_TRANS: Attagene TRANS-FACTORIAL HepG2 Assay for GAL4 (Internal Marker) (AID 2282976; active = hit-call score of the fitted dose curve at least 0.9, where 1 is the maximum); conditions: HepG2 Attagene TRANS GAL4 internal marker reporter
# How it was run: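 First, HepG2 cells were transfected with reporter units under GAL4-UAS control. Next, they were treated with chemical for 24 h. Finally, RNA was reverse-transcribed, PCR-amplified, FAM-labelled and resolved by capillary electrophoresis, with induction scored against DMSO.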
# [5] = molecular target: Oxysterols receptor LXR-alpha (Homo sapiens) (UniProt Q13133); assay: ATG_LXRa_TRANS: Attagene TRANS-FACTORIAL HepG2 Assay for human Liver X Receptor alpha (LXRa) (AID 2282980; active = hit-call score of the fitted dose curve at least 0.9, where 1 is the maximum); conditions: HepG2 Attagene TRANS reporter, LXRa transactivation
# How it was run: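 Transfect HepG2 with GAL4-UAS multiplex reporter constructs (TRANS format, chimeric receptor-GAL4); treat 24 h; extract RNA, reverse-transcribe, PCR-amplify, FAM-label, HpaI-digest; resolve fragments by capillary electrophoresis. Upward response vs DMSO.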
# [6] = molecular target: Oxysterols receptor LXR-beta (Homo sapiens) (UniProt P55055); assay: ATG_LXRb_TRANS: Attagene TRANS-FACTORIAL HepG2 Assay for human Liver X Receptor beta (LXRb) (AID 2282981; active = hit-call score of the fitted dose curve at least 0.9, where 1 is the maximum); conditions: HepG2 Attagene TRANS GAL4-LXRb reporter, mRNA
# How it was run: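 HepG2 cells transiently transfected with multiple reporter transcription units carrying chimeric NR-Gal4 proteins acting on GAL4-UAS reporters; compound exposure 24 h. Reporter mRNA quantified by RT-PCR, 6-FAM labelling, HpaI digestion and capillary electrophoresis; gain of signal versus DMSO.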
# [7] = ATG_M_06_TRANS: Attagene TRANS-FACTORIAL HepG2 Assay for M06 Transcription Factor (Internal Marker) (AID 2282983; active = hit-call score of the fitted dose curve at least 0.9, where 1 is the maximum;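 also: reporter transcript level by RT-PCR then capillary electrophoresis fluorescence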); conditions: HepG2 Attagene TRANS M06 internal marker reporter
# How it was run: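 Transfect HepG2 with MRTUs → dose compounds 24 h → isolate RNA, oligo(dT) RT → PCR with reporter primers → 6-FAM primer extension → HpaI digest → CE fragment analysis. Positive direction vs DMSO.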
# [8] = ATG_M_32_TRANS: Attagene TRANS-FACTORIAL HepG2 Assay for M32 Transcription Factor (Internal Marker) (AID 2282984; active = hit-call score of the fitted dose curve at least 0.9, where 1 is the maximum;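 also: transcript level of a background control reporter unit measured by RT-PCR and capillary electrophoresis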); conditions: HepG2 Attagene TRANS M32 internal marker reporter
# How it was run: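 HepG2 cells transiently transfected with multiple GAL4-UAS reporter transcription units, dosed for 24 hours; reporter mRNA quantified by RT-PCR, 6-FAM primer extension, HpaI digestion and capillary electrophoresis. Gain-of-signal fitted versus DMSO baseline; internal background-control marker.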
# [9] = molecular target: Transcriptional activator Myb (Homo sapiens) (UniProt P10242); assay: ATG_Myb_CIS: Attagene CIS-FACTORIAL HepG2 Assay for human Myeloblastosis (Myb) Proto-Oncogene Transcription Factor (AID 2282986); conditions: HepG2 Attagene CIS-FACTORIAL Myb reporter transcription; actives raise or lower the signal
# How it was run: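 In this HepG2 transient-transfection format, cis-regulated reporter mRNA is quantified 24 h post-dosing by RT-PCR with capillary electrophoresis, fitted bidirectionally to DMSO baseline.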
# [10] = molecular target: Nuclear respiratory factor 1 (Homo sapiens) (UniProt Q16656); assay: ATG_NRF1_CIS: Attagene CIS-FACTORIAL HepG2 Assay for human Nuclear Respiratory Factor 1 (NRF1) Orphan Gene (AID 2282987); conditions: HepG2 NRF1 cis-element reporter, Attagene multiplex; actives raise or lower the signal
# How it was run: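 Using DMSO as baseline, gain- or loss-of-signal was fitted for reporter mRNA levels in HepG2 cells transiently transfected with cis-regulated reporter units. Samples were taken 24 h after dosing and read by RT-PCR with capillary electrophoresis.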
# [11] = ATG_VDRE_CIS: Attagene CIS-FACTORIAL HepG2 Assay for human Vitamin D Receptor Element (VDRE) (AID 2282968); conditions: HepG2 VDRE cis-reporter transcription, actives raise or lower the signal
# How it was run: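 HepG2 cells transiently transfected with cis-element reporter units, dosed 24 h; reporter mRNA measured by RT-PCR, 6-FAM labeling, HpaI digestion and capillary electrophoresis. Activity fitted bidirectionally against DMSO baseline.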
# [12] = molecular target: Bile acid receptor (Homo sapiens) (UniProt Q96RI1); assay: ATG_FXR_TRANS: Attagene TRANS-FACTORIAL HepG2 Assay for Farnesoid X Receptor (FXR) (AID 2282979; active = hit-call score of the fitted dose curve at least 0.9, where 1 is the maximum;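 also: hits raise reporter mRNA above DMSO so AC50 marks FXR activation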); conditions: HepG2 Attagene TRANS FXR-GAL4 reporter transcription
# How it was run: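 Transient transfection of HepG2 with multiplexed GAL4-UAS reporter units; exogenous FXR-GAL4 chimera. Dose 24 h → TriZol RNA → oligo(dT) RT → PCR, 6-FAM primer extension, HpaI cut → CE. Gain vs DMSO.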
# [13] = molecular target: Hepatocyte nuclear factor 4-alpha (Homo sapiens) (UniProt P41235); assay: ATG_HNF4a_TRANS: Attagene TRANS-FACTORIAL HepG2 Assay for human Hepatocyte Nuclear Factor 4 alpha (HNF4a) (AID 2282982; active = hit-call score of the fitted dose curve at least 0.9, where 1 is the maximum); conditions: HepG2 HNF4a transactivation reporter, mRNA readout
# How it was run: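 HepG2 cells transiently transfected with multiplexed GAL4-UAS reporter units responsive to chimeric NR-GAL4 proteins; compound exposure 24 h. Reporter mRNA quantified by RT-PCR, 6-FAM labelling, HpaI digestion and capillary electrophoresis; gain of signal versus DMSO baseline.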
# [14] = molecular target: Glucocorticoid receptor (Homo sapiens) (UniProt P04150); assay: ATG_GR_TRANS: Attagene TRANS-FACTORIAL HepG2 Assay for human Glucocorticoid Receptor (GR) (AID 2282978; active = hit-call score of the fitted dose curve at least 0.9, where 1 is the maximum;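 also: activators score as hits since higher reporter transcript over DMSO is fitted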); conditions: HepG2 Attagene TRANS GR reporter, mRNA transcription
# How it was run: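 Exogenous NR-GAL4 fusion activity was assessed through induced GAL4-UAS reporter transcripts in transfected human HepG2 cells, quantified after 24 h by RT-PCR and fluorescent capillary electrophoresis with DMSO as baseline.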
# [15] = molecular target: Nuclear receptor subfamily 1 group I member 3 (Homo sapiens) (UniProt Q14994); assay: ATG_CAR_TRANS: Attagene TRANS-FACTORIAL HepG2 Assay for human Constitutive Androstane Receptor (CAR) (AID 2282969; active = hit-call score of the fitted dose curve at least 0.9, where 1 is the maximum;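 also: activators raise reporter mRNA above DMSO so AC50 marks induction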); conditions: HepG2 Attagene TRANS-FACTORIAL CAR reporter
# How it was run: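 HepG2 cells transiently transfected with multiplexed GAL4-UAS reporter units expressing chimeric NR-Gal4 proteins; compound exposure 24 h. Reporter mRNA measured by RT-PCR, 6-FAM labelling, HpaI digestion and capillary electrophoresis; gain-of-signal fitted against DMSO baseline.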
# [16] = ATG_M_19_TRANS: Attagene TRANS-FACTORIAL HepG2 Assay for M19 Transcription Factor (Internal Marker) (AID 2282974; active = hit-call score of the fitted dose curve at least 0.9, where 1 is the maximum); conditions: HepG2 Attagene TRANS-FACTORIAL M19 internal marker reporter
# How it was run: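 Using RT-PCR and capillary electrophoresis, reporter mRNA from transiently transfected human HepG2 cells was quantified following 24 h exposure; activity was fitted in the positive direction against DMSO.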
# [17] = molecular target: Estrogen receptor (Homo sapiens) (UniProt P03372); assay: ATG_ERa_TRANS: Attagene TRANS-FACTORIAL HepG2 Assay for human Estrogen Receptor alpha (ERa) (AID 2282970; active = hit-call score of the fitted dose curve at least 0.9, where 1 is the maximum); conditions: HepG2 Attagene TRANS ERa GAL4 reporter, mRNA
# How it was run: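 Human liver HepG2, transient transfection of multiple GAL4-UAS reporter units; TRANS format (exogenous NR-Gal4 chimera). 24 h dosing. Readout: reporter mRNA, RT-PCR, 6-FAM primer extension, HpaI digest, capillary electrophoresis. Positive direction vs DMSO.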
# [18] = molecular target: Estrogen-related receptor gamma (Homo sapiens) (UniProt P62508); assay: ATG_ERRg_TRANS: Attagene TRANS-FACTORIAL HepG2 Assay for human Estrogen-Related Receptor gamma (ERRg) (AID 2282977; active = hit-call score of the fitted dose curve at least 0.9, where 1 is the maximum;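 also: hits increase reporter signal over DMSO so potencies reflect activators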); conditions: HepG2 Attagene TRANS reporter, ERRg transactivation
# How it was run: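 HepG2 cells transiently transfected with multiplexed GAL4-UAS reporter units and chimeric NR-Gal4 constructs were exposed to test chemicals for 24 h. Reporter mRNA was measured by RT-PCR, 6-FAM primer extension, HpaI digestion and capillary electrophoresis; gain-of-signal versus DMSO.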
# [19] = molecular target: Nuclear receptor subfamily 4 group A member 2 (Homo sapiens) (UniProt P43354); assay: ATG_NURR1_TRANS: Attagene TRANS-FACTORIAL HepG2 Assay for human Nuclear Receptor Related Protein 1 (NURR1) (AID 2282985; active = hit-call score of the fitted dose curve at least 0.9, where 1 is the maximum); conditions: HepG2 Attagene TRANS reporter, mRNA readout
# How it was run: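 HepG2 cells transiently transfected with GAL4-UAS reporter units and chimeric NR-Gal4 constructs; chemical exposure 24 h. Reporter mRNA quantified by RT-PCR, fluorescent labelling and capillary electrophoresis; gain of signal fitted relative to DMSO baseline.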
# [20] = molecular target: Steroid hormone receptor ERR1 (Homo sapiens) (UniProt P11474); assay: ATG_ERRa_TRANS: Attagene TRANS-FACTORIAL HepG2 Assay for human Estrogen-Related Receptor alpha (ERRa) (AID 2282971; active = hit-call score of the fitted dose curve at least 0.9, where 1 is the maximum); conditions: HepG2 Attagene TRANS reporter, ERRa transactivation
# How it was run: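 Reporter transcript induction was quantified by RT-PCR and capillary electrophoresis of FAM-labelled, HpaI-cut products after 24 h treatment of HepG2 cells carrying transiently transfected GAL4-UAS reporter units and an exogenous ERRa-Gal4 fusion; activity scored as increase over DMSO.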
# Sequence of Estrogen-related receptor gamma (Homo sapiens) (P62508 whole entry, looked up, the tested form may be a part): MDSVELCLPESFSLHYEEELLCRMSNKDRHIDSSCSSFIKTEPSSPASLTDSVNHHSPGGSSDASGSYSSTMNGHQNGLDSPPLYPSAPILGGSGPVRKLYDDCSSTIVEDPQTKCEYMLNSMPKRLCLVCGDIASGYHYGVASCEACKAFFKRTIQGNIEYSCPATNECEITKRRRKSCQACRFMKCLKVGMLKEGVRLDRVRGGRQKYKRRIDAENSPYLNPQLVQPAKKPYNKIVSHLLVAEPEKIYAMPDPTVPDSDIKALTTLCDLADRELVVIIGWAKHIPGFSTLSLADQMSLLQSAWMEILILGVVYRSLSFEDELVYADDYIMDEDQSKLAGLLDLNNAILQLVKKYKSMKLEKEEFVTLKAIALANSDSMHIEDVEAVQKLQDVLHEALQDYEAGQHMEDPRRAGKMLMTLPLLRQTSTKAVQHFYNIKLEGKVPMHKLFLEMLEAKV
# Sequence of Bile acid receptor (Homo sapiens) (Q96RI1 whole entry, looked up, the tested form may be a part): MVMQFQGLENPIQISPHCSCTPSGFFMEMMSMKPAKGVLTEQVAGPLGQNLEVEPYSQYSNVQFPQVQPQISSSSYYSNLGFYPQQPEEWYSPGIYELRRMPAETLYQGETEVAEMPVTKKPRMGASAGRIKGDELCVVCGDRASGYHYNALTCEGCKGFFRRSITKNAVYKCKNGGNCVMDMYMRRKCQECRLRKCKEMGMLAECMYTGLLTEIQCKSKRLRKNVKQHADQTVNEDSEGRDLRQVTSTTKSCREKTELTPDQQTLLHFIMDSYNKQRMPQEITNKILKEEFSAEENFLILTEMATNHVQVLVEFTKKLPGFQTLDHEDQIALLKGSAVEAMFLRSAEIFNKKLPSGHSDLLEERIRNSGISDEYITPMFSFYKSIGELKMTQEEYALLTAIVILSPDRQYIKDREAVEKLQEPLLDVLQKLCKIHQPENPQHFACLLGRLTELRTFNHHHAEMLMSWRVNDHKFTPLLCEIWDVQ
# Sequence of X-box-binding protein 1 (Homo sapiens) (P17861 whole entry, looked up): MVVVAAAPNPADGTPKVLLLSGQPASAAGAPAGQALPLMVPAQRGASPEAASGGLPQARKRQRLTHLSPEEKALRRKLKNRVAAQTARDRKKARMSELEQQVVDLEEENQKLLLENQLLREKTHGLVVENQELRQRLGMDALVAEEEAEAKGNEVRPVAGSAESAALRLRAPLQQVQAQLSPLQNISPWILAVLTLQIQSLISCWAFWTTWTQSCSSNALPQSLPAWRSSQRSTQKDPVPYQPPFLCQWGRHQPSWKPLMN
# Sequence of Oxysterols receptor LXR-alpha (Homo sapiens) (Q13133 whole entry, looked up, the tested form may be a part): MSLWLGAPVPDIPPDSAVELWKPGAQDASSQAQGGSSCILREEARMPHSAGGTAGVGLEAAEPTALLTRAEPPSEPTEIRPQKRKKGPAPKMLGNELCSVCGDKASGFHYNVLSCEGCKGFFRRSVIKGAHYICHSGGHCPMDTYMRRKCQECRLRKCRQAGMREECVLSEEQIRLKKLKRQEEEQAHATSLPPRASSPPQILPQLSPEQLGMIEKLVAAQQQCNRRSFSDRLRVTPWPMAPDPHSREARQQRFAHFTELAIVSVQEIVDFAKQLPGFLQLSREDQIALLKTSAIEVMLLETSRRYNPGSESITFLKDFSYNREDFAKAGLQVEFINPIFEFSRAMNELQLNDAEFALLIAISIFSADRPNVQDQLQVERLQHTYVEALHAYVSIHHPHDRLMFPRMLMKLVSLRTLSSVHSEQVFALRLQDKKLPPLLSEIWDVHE
# Sequence of Nuclear receptor subfamily 1 group I member 3 (Homo sapiens) (Q14994 whole entry, looked up, the tested form may be a part): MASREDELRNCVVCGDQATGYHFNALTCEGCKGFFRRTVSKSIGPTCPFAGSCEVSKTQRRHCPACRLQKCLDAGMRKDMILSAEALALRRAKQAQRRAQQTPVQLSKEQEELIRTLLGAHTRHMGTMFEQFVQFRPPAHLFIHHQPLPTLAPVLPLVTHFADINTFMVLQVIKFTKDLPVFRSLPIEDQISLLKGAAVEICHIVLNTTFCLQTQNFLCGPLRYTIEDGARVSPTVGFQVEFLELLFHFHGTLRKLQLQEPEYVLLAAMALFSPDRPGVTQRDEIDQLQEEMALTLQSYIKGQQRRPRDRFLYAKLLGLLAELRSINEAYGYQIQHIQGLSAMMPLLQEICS
# Sequence of Hepatocyte nuclear factor 4-alpha (Homo sapiens) (P41235 whole entry, looked up, the tested form may be a part): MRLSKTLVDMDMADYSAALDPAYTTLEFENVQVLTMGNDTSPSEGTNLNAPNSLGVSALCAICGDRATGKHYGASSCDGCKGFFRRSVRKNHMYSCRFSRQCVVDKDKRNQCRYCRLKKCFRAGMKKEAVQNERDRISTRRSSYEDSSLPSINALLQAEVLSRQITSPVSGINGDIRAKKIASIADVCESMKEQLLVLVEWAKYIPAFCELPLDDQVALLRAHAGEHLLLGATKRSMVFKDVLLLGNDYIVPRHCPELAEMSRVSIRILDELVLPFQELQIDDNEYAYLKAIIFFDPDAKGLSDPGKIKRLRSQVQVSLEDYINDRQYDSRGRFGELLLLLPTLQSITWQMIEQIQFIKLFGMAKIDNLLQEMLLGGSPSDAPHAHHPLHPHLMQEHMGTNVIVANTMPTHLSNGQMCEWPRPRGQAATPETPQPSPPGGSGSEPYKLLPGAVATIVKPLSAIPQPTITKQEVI
# Sequence of Glucocorticoid receptor (Homo sapiens) (P04150 whole entry, looked up, the tested form may be a part): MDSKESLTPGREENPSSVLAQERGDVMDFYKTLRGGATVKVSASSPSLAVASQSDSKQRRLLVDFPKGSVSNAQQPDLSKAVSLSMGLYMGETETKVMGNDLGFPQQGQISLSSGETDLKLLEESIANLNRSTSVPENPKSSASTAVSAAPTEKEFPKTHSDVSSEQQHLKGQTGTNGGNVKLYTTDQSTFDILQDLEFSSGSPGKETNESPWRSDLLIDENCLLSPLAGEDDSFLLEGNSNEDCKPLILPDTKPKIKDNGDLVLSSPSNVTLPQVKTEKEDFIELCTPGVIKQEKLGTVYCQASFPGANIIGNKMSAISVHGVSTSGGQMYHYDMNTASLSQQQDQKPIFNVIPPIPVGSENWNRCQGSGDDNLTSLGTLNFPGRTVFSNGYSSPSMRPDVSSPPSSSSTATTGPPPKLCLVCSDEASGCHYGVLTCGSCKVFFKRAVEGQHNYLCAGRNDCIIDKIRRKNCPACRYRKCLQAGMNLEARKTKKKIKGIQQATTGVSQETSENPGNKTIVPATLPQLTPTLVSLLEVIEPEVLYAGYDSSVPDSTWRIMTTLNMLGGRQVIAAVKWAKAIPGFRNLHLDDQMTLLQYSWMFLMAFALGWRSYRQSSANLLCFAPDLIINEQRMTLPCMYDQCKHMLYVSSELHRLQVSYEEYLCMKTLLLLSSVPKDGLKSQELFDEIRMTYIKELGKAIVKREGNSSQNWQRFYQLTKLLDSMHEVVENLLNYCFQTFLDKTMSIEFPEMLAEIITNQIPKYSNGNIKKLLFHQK
# Sequence of Oxysterols receptor LXR-beta (Homo sapiens) (P55055 whole entry, looked up, the tested form may be a part): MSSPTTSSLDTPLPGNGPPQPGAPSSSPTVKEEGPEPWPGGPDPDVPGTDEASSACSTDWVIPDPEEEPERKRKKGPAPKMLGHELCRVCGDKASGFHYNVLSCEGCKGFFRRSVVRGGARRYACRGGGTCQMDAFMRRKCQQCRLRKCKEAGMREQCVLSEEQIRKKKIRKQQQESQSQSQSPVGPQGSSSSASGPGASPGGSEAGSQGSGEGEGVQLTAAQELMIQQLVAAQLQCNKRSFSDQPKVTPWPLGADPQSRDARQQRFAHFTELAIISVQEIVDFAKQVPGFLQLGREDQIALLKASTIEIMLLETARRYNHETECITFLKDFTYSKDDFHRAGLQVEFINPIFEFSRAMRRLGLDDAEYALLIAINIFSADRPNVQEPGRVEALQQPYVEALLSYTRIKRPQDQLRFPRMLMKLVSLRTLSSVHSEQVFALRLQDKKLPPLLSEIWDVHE
# Sequence of Nuclear respiratory factor 1 (Homo sapiens) (Q16656 whole entry, looked up): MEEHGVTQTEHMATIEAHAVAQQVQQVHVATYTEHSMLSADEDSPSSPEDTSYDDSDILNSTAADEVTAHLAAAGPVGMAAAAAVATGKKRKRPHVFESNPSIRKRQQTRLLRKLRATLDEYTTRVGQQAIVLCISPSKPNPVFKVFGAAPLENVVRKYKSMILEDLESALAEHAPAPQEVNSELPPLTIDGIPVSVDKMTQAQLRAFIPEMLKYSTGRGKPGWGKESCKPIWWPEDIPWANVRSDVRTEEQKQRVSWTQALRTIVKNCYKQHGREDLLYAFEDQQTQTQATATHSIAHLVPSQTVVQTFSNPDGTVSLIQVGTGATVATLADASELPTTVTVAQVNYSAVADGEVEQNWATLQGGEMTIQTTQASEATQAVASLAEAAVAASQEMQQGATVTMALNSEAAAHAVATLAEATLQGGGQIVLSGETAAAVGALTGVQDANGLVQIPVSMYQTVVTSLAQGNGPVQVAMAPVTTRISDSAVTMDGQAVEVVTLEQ
# Sequence of Transcriptional activator Myb (Homo sapiens) (P10242 whole entry, looked up): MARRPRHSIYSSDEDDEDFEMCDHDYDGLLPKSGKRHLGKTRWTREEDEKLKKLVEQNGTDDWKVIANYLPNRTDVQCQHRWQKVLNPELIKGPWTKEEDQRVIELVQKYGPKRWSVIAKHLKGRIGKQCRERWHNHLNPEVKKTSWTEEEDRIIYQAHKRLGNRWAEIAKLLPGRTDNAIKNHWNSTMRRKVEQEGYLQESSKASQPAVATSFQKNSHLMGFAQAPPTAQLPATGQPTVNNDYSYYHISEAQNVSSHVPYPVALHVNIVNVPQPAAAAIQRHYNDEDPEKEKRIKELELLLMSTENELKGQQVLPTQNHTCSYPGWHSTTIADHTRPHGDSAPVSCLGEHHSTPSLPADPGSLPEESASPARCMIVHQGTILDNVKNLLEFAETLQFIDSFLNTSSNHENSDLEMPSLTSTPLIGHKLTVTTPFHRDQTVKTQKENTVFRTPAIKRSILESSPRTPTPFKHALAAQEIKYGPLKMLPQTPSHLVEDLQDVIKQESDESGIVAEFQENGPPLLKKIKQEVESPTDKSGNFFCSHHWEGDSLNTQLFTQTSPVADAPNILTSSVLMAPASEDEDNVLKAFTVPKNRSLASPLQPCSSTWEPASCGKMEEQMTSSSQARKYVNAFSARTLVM
structure (smiles),measurement,setting,value
CC(N)=O,outcome,[1],inactive
same,outcome,[2],inactive
same,outcome,[3],inactive
same,outcome,[4],inactive
same,outcome,[5],inactive
same,outcome,[6],inactive
same,outcome,[7],inactive
same,outcome,[8],inactive
same,outcome,[9],inactive
same,outcome,[10],inactive
COC(=O)CCCC(=O)OC,outcome,[1],inactive
same,outcome,[2],inactive
same,outcome,[11],inactive
same,outcome,[3],inactive
same,outcome,[12],inactive
same,outcome,[13],inactive
same,outcome,[7],inactive
same,outcome,[9],inactive
same,outcome,[10],inactive
O=C1c2c(O)cccc2Cc2cccc(O)c21,outcome,[1],inactive
same,outcome,[2],inactive
same,outcome,[3],inactive
same,outcome,[4],inactive
same,outcome,[7],inactive
same,outcome,[9],inactive
same,outcome,[10],inactive
Nc1nc(Cl)nc2c1ncn2[C@H]1C[C@H](O)[C@@H](CO)O1,outcome,[1],inactive
same,outcome,[2],inactive
same,outcome,[11],inactive
same,outcome,[3],inactive
same,outcome,[14],inactive
same,outcome,[12],inactive
same,outcome,[6],inactive
same,outcome,[7],inactive
same,outcome,[9],inactive
same,outcome,[10],inactive
C#CC(O)C(CC)CCCC (configuration not stated),outcome,[1],inactive
same,outcome,[2],inactive
same,outcome,[15],inactive
same,outcome,[3],inactive
same,outcome,[16],inactive
same,outcome,[5],inactive
same,outcome,[8],inactive
same,outcome,[9],inactive
same,outcome,[10],inactive
NC(=Nc1ccccc1)Nc1ccccc1,outcome,[1],inactive
same,outcome,[2],inactive
same,outcome,[17],inactive
same,AC50,[3],57.2 µM (active)
same,outcome,[16],inactive
same,outcome,[12],inactive
same,outcome,[6],inactive
same,outcome,[13],inactive
same,outcome,[7],inactive
same,outcome,[8],inactive
same,outcome,[9],inactive
same,outcome,[10],inactive
Cc1cc(Cc2ccc(N)c(C)c2)ccc1N,outcome,[1],inactive
same,outcome,[2],inactive
same,outcome,[15],inactive
same,outcome,[3],inactive
same,outcome,[16],inactive
same,outcome,[4],inactive
same,outcome,[12],inactive
same,outcome,[7],inactive
same,outcome,[9],inactive
same,outcome,[10],inactive
NC=O,outcome,[1],inactive
same,outcome,[2],inactive
same,outcome,[11],inactive
same,outcome,[3],inactive
same,outcome,[18],inactive
same,outcome,[5],inactive
same,outcome,[6],inactive
same,outcome,[13],inactive
same,outcome,[7],inactive
same,outcome,[19],inactive
same,outcome,[9],inactive
same,outcome,[10],inactive
CCCCC(CC)COC(=O)CCCCCCCC(=O)OCC(CC)CCCC (configuration not stated),outcome,[1],inactive
same,outcome,[2],inactive
same,outcome,[15],inactive
same,outcome,[20],inactive
same,outcome,[3],inactive
same,outcome,[14],inactive
same,outcome,[12],inactive
same,outcome,[6],inactive
same,outcome,[7],inactive
same,outcome,[9],inactive
same,outcome,[10],inactive
CC(=O)OCC(COC(C)=O)OC(C)=O,outcome,[1],inactive
same,outcome,[2],inactive
same,outcome,[11],inactive
same,outcome,[3],inactive
same,outcome,[18],inactive
same,outcome,[14],inactive
same,outcome,[6],inactive
same,outcome,[13],inactive
same,outcome,[7],inactive
same,outcome,[9],inactive
same,outcome,[10],inactive
CC(=O)O,outcome,[1],inactive
same,outcome,[2],inactive
same,outcome,[3],inactive
same,outcome,[16],inactive
same,outcome,[7],inactive
same,outcome,[8],inactive
same,outcome,[9],inactive
same,outcome,[10],inactive
Cc1ccc(-c2cc(C(F)(F)F)nn2-c2ccc(S(N)(=O)=O)cc2)cc1,outcome,[1],inactive
same,outcome,[2],inactive
same,outcome,[17],inactive
same,outcome,[3],inactive
same,outcome,[18],inactive
same,outcome,[7],inactive
same,outcome,[9],inactive
same,outcome,[10],inactive
